Laboratory results: PMC7819943, “Rice protein-binding microarrays: a tool to detect cis-acting elements near promoter regions in rice”
In all, about 68,000 sequences were measured (“fluorescence intensity (a.u.)”: median about 9,100, highest 2% from about 16,000 on). What follows is part of a selection rich in the highest values, with near analogues and random picks from the rest.

Biological target: OsWRKY34 (Oryza sativa, UniProt Q0JBA9 1-250)
Assay: protein-binding microarray (RPBM); PBS, 2% BSA, 51.3 ng/ul salmon testes DNA, 50 uM zinc acetate, 200 nM TF, 25 C, 1 h; high values mean tight binding
Details: protein: recombinant; tags: N-terminal polyhistidine and DsRed monomer fusion (pET32a); label: CyDye5-dUTP incorporated in the synthesized complementary strand; 3' TTTTT single-stranded linker to array surface; dsDNA, one strand shown
How it was run: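 In PBS with 2% BSA, salmon testes DNA and 50 µM zinc acetate, 200 nM protein was incubated on a custom Agilent array at 25 °C for 1 h and then washed off. The array had been made double-stranded by primer extension with Cy5-dUTP and blocked with 2% BSA. The proteins were transcription factors fused N-terminally to polyhistidine and DsRed, expressed in E. coli BL21-CodonPlus and purified on Ni–NTA. The binding signal is per-feature fluorescence intensity (arbitrary units) from an Axon 4000B scanner.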

OsWRKY34, sequence (Q0JBA9 entry or part of it): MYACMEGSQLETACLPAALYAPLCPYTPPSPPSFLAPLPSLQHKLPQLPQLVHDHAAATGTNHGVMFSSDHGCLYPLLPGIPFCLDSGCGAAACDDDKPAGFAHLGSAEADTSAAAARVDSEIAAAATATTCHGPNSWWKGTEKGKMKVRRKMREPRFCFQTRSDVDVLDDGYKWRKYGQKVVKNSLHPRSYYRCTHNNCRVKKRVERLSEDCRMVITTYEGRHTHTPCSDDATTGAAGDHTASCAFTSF

Row | Sequence | binding signal
1 | CCTTCTTGTCCTGCTCCCGCGCCGGCTCCGACCGGGTCCTCGGAGTCACCTAGTGCAG | 8600 fluorescence intensity (a.u.)
2 | TCCTCTTGCAATCATTCACTCTCCTTGCTCGATTCTATAACGGAGTCACCTAGTGCAG | 11300 fluorescence intensity (a.u.)
3 | CCGTCGATTTGGTTGGTTGGTTGATCGGCGGCGAGGAGGGCGGAGTCACCTAGTGCAG | 11400 fluorescence intensity (a.u.)
4 | AGTAGTCCTTCAAGCTCCAATCATATACCCCTGATACTAACGGAGTCACCTAGTGCAG | 8300 fluorescence intensity (a.u.)
5 | CCTCGCCGTCGCCGGTCCTCGTCTCCTCCTCTATCTATATCGGAGTCACCTAGTGCAG | 8600 fluorescence intensity (a.u.)
6 | GGTGGGAGCACGATGCGGGACGTGGGGTGGGATCGGAAGCCGGAGTCACCTAGTGCAG | 8590 fluorescence intensity (a.u.)
7 | CCAAAAACACTCACTCGGCCCACATCACGCCACCACCCCGCGGAGTCACCTAGTGCAG | 9750 fluorescence intensity (a.u.)
8 | CATGTCCAACTTTAATTGTTCGTCTTTTTTTTGAAAAAACCGGAGTCACCTAGTGCAG | 8630 fluorescence intensity (a.u.)
9 | AGGGACAGGGTTGGTGAAGTGGCTTCCATGCGGCGGCCACCGGAGTCACCTAGTGCAG | 8150 fluorescence intensity (a.u.)
10 | GCGTCTGGGGCCTCGGGCGGCGCGCGCGGGGAGGGGCGTGCGGAGTCACCTAGTGCAG | 10500 fluorescence intensity (a.u.)
11 | TGTTCTGTGAGAATAGTTTCGTCCGTCTTGTTTTCTCCTGCGGAGTCACCTAGTGCAG | 8470 fluorescence intensity (a.u.)
12 | CTTCCCACGCCAACGCCTCCGCTCCCGCTCGTACCACGCGCGGAGTCACCTAGTGCAG | 8090 fluorescence intensity (a.u.)
13 | TCGTCGTGTTCGTGTTTTTTTTCTTCCAATCTGCGCGCGTCGGAGTCACCTAGTGCAG | 8990 fluorescence intensity (a.u.)
14 | GTTTTTAATTTCGATAATATTTGATTCTGTTTTCGTGTCCCGGAGTCACCTAGTGCAG | 8930 fluorescence intensity (a.u.)
15 | ATATTATAAGTTGTTTTGACTTTTTGCTAGTCAAACTTATCGGAGTCACCTAGTGCAG | 14200 fluorescence intensity (a.u.)
16 | CCGGGGCCGGCAGCGGCGGGCGGGCGGGCTCGAGCGGTGGCGGAGTCACCTAGTGCAG | 9020 fluorescence intensity (a.u.)
17 | GGATTTTCTTCCGATCTCGCTTCCACCTCGCCGCCTCGCCCGGAGTCACCTAGTGCAG | 9120 fluorescence intensity (a.u.)
18 | TTTGCACTGGTTTTGTAAGTTGGGGATGTATTGTATGAGGCGGAGTCACCTAGTGCAG | 9560 fluorescence intensity (a.u.)
19 | CATGTGCTCAAAGCTTATCTGCATACAAGCCTTCGAGACCCGGAGTCACCTAGTGCAG | 64100 fluorescence intensity (a.u.)
20 | ATTTTGACTTTTTCTTGTACTGTTTGACCATTCATCTTATCGGAGTCACCTAGTGCAG | 16200 fluorescence intensity (a.u.)
21 | TGACGACGCCATTGACTTTTGAACACATGTTTGACCATTCCGGAGTCACCTAGTGCAG | 15900 fluorescence intensity (a.u.)
22 | TTTTAAGTATAATTTCTCTATAATTTGACAATGTGGTGCTCGGAGTCACCTAGTGCAG | 8550 fluorescence intensity (a.u.)
23 | AGGCTATCGTATGACTTTCTTCTGCTTTCATTTGTGTTCACGGAGTCACCTAGTGCAG | 15300 fluorescence intensity (a.u.)

Row | Sequence | binding signal
24 | ATCCAATGGTATAATTTTTTTAGGGAAGGGTTTTTTTTTCCGGAGTCACCTAGTGCAG | 12600 fluorescence intensity (a.u.)
25 | TACTTACTCCCTCCGTATTTTAATGTATGACGCCGTTGACCGGAGTCACCTAGTGCAG | 14200 fluorescence intensity (a.u.)
26 | CATCCGTATGATTCGACTTTTTTTTCACGTTGATTTTATACGGAGTCACCTAGTGCAG | 9050 fluorescence intensity (a.u.)
27 | GCGCGCGGGTGAGGAGGAGGAGGGGATGGGGAGGGGCCCGCGGAGTCACCTAGTGCAG | 17700 fluorescence intensity (a.u.)
28 | TGGATGTCGCCGTCGGCGGGGTGGTGGGATTTGGAACTGGCGGAGTCACCTAGTGCAG | 12500 fluorescence intensity (a.u.)
29 | GGTGGTCGGGGCTCTGACGCGGCGGGGCGGCGGAGGTGGTCGGAGTCACCTAGTGCAG | 10800 fluorescence intensity (a.u.)
30 | TGAGTGGTGGGAGGAGTTAGCAAGTGGTTTGACCGTGGTTCGGAGTCACCTAGTGCAG | 11800 fluorescence intensity (a.u.)
31 | TGATTTATGAATTATGATTACTAATACTGTTTTTTGTCCTCGGAGTCACCTAGTGCAG | 8780 fluorescence intensity (a.u.)
32 | GGGTTCTTTCTGTAGTAGGGGTTTTTCTTTGTTTTCTCTTCGGAGTCACCTAGTGCAG | 17700 fluorescence intensity (a.u.)
33 | CAGCGGGCCCAGCAAGTCAGCCTCACATCTTCTTCTTCATCGGAGTCACCTAGTGCAG | 8340 fluorescence intensity (a.u.)
34 | ATCCTAAAATGTTTGACACCATTGACTTTTTTAAAAATGTCGGAGTCACCTAGTGCAG | 8790 fluorescence intensity (a.u.)
35 | CGATCTCTCTCTCTCACACACCCGCCTCACCCTCACCGCCCGGAGTCACCTAGTGCAG | 10800 fluorescence intensity (a.u.)
36 | CCACCAATCCACCACCGCCACGCCACTTCACCCTTGTTTTCGGAGTCACCTAGTGCAG | 9810 fluorescence intensity (a.u.)
37 | TTCGGGGAGGGTTTTCGGGGACAGCAGCTGCGGGCTTAAACGGAGTCACCTAGTGCAG | 18700 fluorescence intensity (a.u.)
38 | TTCAAATTGTTGCTGCTCTGTGCTAGCCTTTTCATATTGACGGAGTCACCTAGTGCAG | 9110 fluorescence intensity (a.u.)
39 | CCTCGTTCTTCTTCTTCTCTCTCTGGTTTTACATTTTTACCGGAGTCACCTAGTGCAG | 10300 fluorescence intensity (a.u.)
40 | GTTTCTTACCCATCTACTATGGCCTATTTAACCCTGCGCCCGGAGTCACCTAGTGCAG | 11000 fluorescence intensity (a.u.)
41 | GGCTTTTTTGTTGGGCTTCTTTTGATCAAAAACGTTGTTTCGGAGTCACCTAGTGCAG | 12000 fluorescence intensity (a.u.)
42 | GCTAGACACAGGCAACCAAACACACCCTAACACTCACTGTCGGAGTCACCTAGTGCAG | 9290 fluorescence intensity (a.u.)
43 | GACCTTATTTGCATTGATTGACCTTATTTGCATTGATTTTCGGAGTCACCTAGTGCAG | 19700 fluorescence intensity (a.u.)
44 | GGAGGTGGGGATGGTGGGAGGTTTTGGTTTGGTAAAATAGCGGAGTCACCTAGTGCAG | 19800 fluorescence intensity (a.u.)
45 | TGTTTTGTGGGGAGGGGTGTACATATACAACTTAGTACTCCGGAGTCACCTAGTGCAG | 20300 fluorescence intensity (a.u.)
